Laboratory results reported in PubChem BioAssay AID493085 (Broad Institute, 2011).
The whole screen tested about 2,400 compounds, of which about 360 (15%) were called active. Not shown: some 5% with an inconclusive outcome.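 How the source made its calls: active means falling-signal curve with half-maximal concentration at or below ten times the top tested dose; inconclusive means flat fit at 30 to 70% inhibition, or poor fit; inactive means signal rise, flat within 30%, or potency beyond limit.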 Only a sample is shown. Potency and affinity values are given separately.

Test: Tet-On RFP internal-standard readout, HSF1 screen, dose response, cell-based, NIH3T3 R4, HSE-GFP and Tet-On RFP, cherry-pick, set 3 (AID 493085);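 further: cells heat shocked 2 h at 42 °C with doxycycline to induce reporters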
Details: NIH3T3 R4 HSE-GFP/Tet-RFP reporter, fluorescence, 48 h; series mostly up to 19.5 µM

outcome, inactive:
CCC1CCCCN1C(=O)c1cc2c(=O)n3cccc(C)c3nc2s1 (configuration not stated)
CN(C)c1ccc(C2Nc3ccccc3C(=O)N2CCCN2CCOCC2)cc1 (configuration not stated)
NC(=O)C1CCN(CC(=O)Nc2nc(-c3ccccc3)cs2)CC1
O=C(c1c(F)cccc1F)N1CCN(c2ccccc2F)CC1
Cc1cc(C(=O)NC2CCCN(Cc3ccc(Cl)cc3)C2)n(C)n1 (configuration not stated)
O=Cc1ccc(OC(=O)Cc2ccc(F)cc2)cc1
CC(=NCCc1ccccc1)C1=C(O)CSC1=O
COc1ccc(CNC(=O)C(=O)c2cn(CC(=O)N3CCOCC3)c3ccccc23)cc1
CC(=O)Nc1ccc(NC(=O)CSc2cn(CC(=O)N3CCOCC3)c3ccccc23)cc1
Cc1ccc(N2C(=O)c3ccccc3C2Nc2ccccc2F)nc1 (configuration not stated)
N#Cc1c(NC(=O)CSc2ncccn2)oc(-c2ccccc2)c1-c1ccccc1
Cc1ccc([N+](=O)[O-])cc1NC(=O)CSc1n[nH]c(-c2cccnc2)n1
CC(C)(C)OC(=O)C1C(=O)CC(C)(O)C(C(=O)OC(C)(C)C)C1c1cccnc1 (configuration not stated)
CCC(=O)N1CCc2cc(S(=O)(=O)NCCC(=O)Nc3ccccc3C)ccc21
Cc1onc(-c2ccccc2)c1C(=O)Nc1sc2c(c1C(N)=O)CCC2
C/C(CC(=O)Nc1ccc(N(C)C)cc1)=N\NC(=O)Cc1csc(N)n1
OC(COc1c(F)cc(Br)cc1F)CN1CCN(c2ccc(F)cc2)CC1 (configuration not stated)
COc1cccc(NC(=S)N(CCC(C)C)C2CCN(C(C)=O)CC2)c1
O=C1CCC(=O)N1CNc1ccccn1
CCn1c(=O)c(C(=O)Nc2ccccc2F)c(O)c2ccccc21
Cn1c(C(=O)NN)cc2cc(OCc3ccccc3)ccc21
COc1ccc2nc(NC(=O)CN3CCOCC3)sc2c1
COc1ccc(N2CC(C(=O)Nc3nnc(C4CCCCC4)s3)CC2=O)cc1 (configuration not stated)
O=C(c1ccc(F)cc1)N1CCCC(N2CCN(Cc3ccc4c(c3)OCO4)CC2)C1 (configuration not stated)
COc1nc(-c2ccccc2)c2cc(Br)ccc2n1
COc1ccc(OC(C)C(=O)N2CCC(C)CC2)cc1 (configuration not stated)
CCOC(=O)c1ccc(NC(=S)Nc2ccccc2N)cc1
CCOC(=O)c1ccc(NC(=O)Oc2ccccc2)cc1
COc1ccc(-n2c(-c3ccc(F)cc3)cnc2SCC(=O)NCc2ccco2)cc1
Cc1cc2cc(CCNC(=O)C(=O)c3c[nH]c4ccccc34)c(=O)[nH]c2cc1C
CC(c1ccccc1)N1CCN(C(=O)CCl)CC1 (configuration not stated)
O=C(Nc1ccc(Cl)cn1)c1ccc2c(Cl)c3c(nc2c1)CCC3
O=C(CSc1ccccc1)Nc1cccc(NC(=O)c2ccco2)c1
CC(=O)COc1ccccc1OC(=O)c1ccco1
N/C(=N\c1nc2ccccc2o1)NC(=O)c1ccc(Cl)cc1
Cc1nnc(N2C(=O)c3cccc4cccc(c34)C2=O)s1
COc1cccc(NC(=O)N2CCCC2C(=O)NC(C)C)c1 (configuration not stated)
CCOC(=O)c1cnn(-c2ccccc2)c1-n1cccc1
COc1nn(-c2ccccc2)c(=O)c(Cl)c1Cl
O=C(C1CCC(CNS(=O)(=O)c2cccc3cccnc23)CC1)N1CCCC1 (configuration not stated)
CCC(=O)Nc1c(-c2ccc(Cl)cc2)c(=O)c2ccccc2n1C
COc1c([N+](=O)[O-])c(=O)oc2ccccc12
CCOc1c(C)cc(S(=O)(=O)NCc2cccnc2)c(C)c1C
Cc1ccc(C(=O)Nc2ccc(C(=O)O)cc2NC(=O)c2ccc(C)cc2)cc1
CCOc1ccc(OCc2cccc(C(=O)O)c2)cc1
COc1ccc(C(=O)Nc2ccc(OCc3ccccc3)cc2)cc1[N+](=O)[O-]
CCCCN(C)C(=O)CCC(=O)Nc1ccc2nc(N3CCN(C)CC3)cc(C)c2c1
CC(C)CC(NC(=O)C1CCCN1C(=O)[C@@H](C)NC(=O)OCc1ccccc1)C(=O)NCC(N)=O (some centres not stated)
CC(=O)c1ccc(NC(=O)C(C)n2nc(-c3ccccc3)c3cc(Cl)ccc32)cc1 (configuration not stated)
CC1Cc2ccccc2N1C(=O)C12CCC(C)(C(=O)C1)C2(C)C (configuration not stated)
O=S(=O)(/N=C(/c1ccccc1Cl)N1CCOCC1)c1ccccc1
O=C(c1cc(Cl)ccc1Cl)N1CCOCC1
COc1cc(SC)ccc1C(=O)NCC1CCCO1 (configuration not stated)
COCC(C)NC(=O)c1ccc2nc(-c3ccccc3)c(-c3ccccc3)nc2c1 (configuration not stated)
CCn1cc(S(=O)(=O)Nc2ccc3c(c2)OCCO3)cn1
Cc1nc(SCC(=O)NCC2CCCO2)[nH]c(=O)c1C (configuration not stated)
O=C(Cc1ccccc1F)Nc1ccc(S(=O)(=O)N2CCCCC2)cc1
O=C(N1CCCCC1)N1CCN(S(=O)(=O)c2ccccc2)CC1
C=CCNC(=S)Nc1sc2c(c1C#N)CCCC2
CCOc1ccc(NC(=S)N(CCc2ccncc2)C(C)C)cc1
Cc1ccc([N+](=O)[O-])c(OCCCN2CCC(Cc3ccccc3)CC2)c1
O=C(OCn1ncc(Cl)c(Cl)c1=O)c1ccccc1Cl
COc1cc(NC(=O)Cn2ncc(Cl)c(Cl)c2=O)c(C)cc1[N+](=O)[O-]
CCCNC(=O)NC1C(NC(=O)NCCC)N(C)C(=O)N1C (configuration not stated)
CCc1ccc(NC(=O)C2C3CCC(O3)C2C(=O)O)cc1 (configuration not stated)
Cc1ccc(S(=O)(=O)N(C)c2ccccc2C(=O)NC2CCCC2)cc1
S=c1[nH]nc(-c2cnccn2)n1-c1ccccc1
Cc1ccc(NC(=O)COC(=O)Cn2cnc3ccccc32)cc1S(=O)(=O)N(C)C
O=C(Nc1ccc2[nH]ncc2c1)c1ccccc1Cl
O=C(O)c1ccc(N/N=C/c2ccc(OC(=O)c3ccccc3Cl)cc2)cc1
CC(C)c1ccc(/C=N/Nc2ccc(C(=O)O)cc2)cc1
N#C/C(=C\Nc1ccc2cn[nH]c2c1)c1nc(-c2ccccc2)cs1
